RGS12 GoLoco inh – RGS12 GoLoco-Gai1 interaction inhibition | Gai1:RGS12 GoLoco peptide FP, rhodamine, 10 min | Potency, µM (top dose mostly 61.6 µM), actives largely listed as inhibitors | 230,000 tested, 0.44% active; active means well fitted inhibition curve with a large enough effect, not every such curve was filed as active; inactive means no such curve, though single readings can be large or run the other way; further: nearly all actives have a fitted effect of over 30% in size
MLL CXXC-DNA inh – MLL CXXC-DNA interaction inhibition; Q03164; MLL-CXXC / FITC-HOXA9 DNA fluorescence polarization; Potency, µM (doses to about 115 µM), most hits filed as inhibitors; 290,000 tested, 0.037% active; AID 2662; active means well fitted inhibition curve with a large enough effect in the polarisation, with a control signal flat, not every such curve was filed as active; inconclusive means small, poorly fitted or top-dose-only effect, or effect the other way, or a change in a side signal; inactive means no such curve, though single readings can be large or run the other way; the % refers to the polarisation
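Fluorescence polarization: 7 uM MLL-CXXC (stock) preincubated 5 min with compounds, then 50 nM fluorescein-HOX-A9 DNA (stock) added; 30 min ambient. Buffer 50 mM Tris-HCl pH 7.5, 50 mM NaCl, 1 mM DTT, 0.05% BSA.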
Menin-MLL FL inh – inhibitors of human menin-MLL interaction, wild-type MLL peptide; Fluorescence polarization, fluorescein-MLL peptide displacement from menin; FP activity change, % at 61.4 µM; 290,000 tested, under 10 active; active means well fitted curve in the direction sought with a large enough effect in the polarisation, not every such curve was filed as active; inconclusive means small, poorly fitted or top-dose-only effect, or effect the other way, or a change in a side signal; inactive means no such curve, though single readings can be large or run the other way; the % refers to the polarisation
Menin MLL FP TR – inhibitors of human menin-MLL interaction, mutant MLL peptide; Menin + Texas Red MLL mutant peptide, fluorescence polarization; Potency, µM (doses to about 61.6 µM), usual class: inhibitors; 270,000 tested, 0.23% active; active means well fitted inhibition curve with a large enough effect in the polarisation, with a control signal flat, not every such curve was filed as active; inconclusive means small, poorly fitted or top-dose-only effect, or effect the other way, or a change in a side signal; inactive means no such curve, though single readings can be large or run the other way; the % refers to the polarisation
Target sequence (O00255 whole entry, looked up): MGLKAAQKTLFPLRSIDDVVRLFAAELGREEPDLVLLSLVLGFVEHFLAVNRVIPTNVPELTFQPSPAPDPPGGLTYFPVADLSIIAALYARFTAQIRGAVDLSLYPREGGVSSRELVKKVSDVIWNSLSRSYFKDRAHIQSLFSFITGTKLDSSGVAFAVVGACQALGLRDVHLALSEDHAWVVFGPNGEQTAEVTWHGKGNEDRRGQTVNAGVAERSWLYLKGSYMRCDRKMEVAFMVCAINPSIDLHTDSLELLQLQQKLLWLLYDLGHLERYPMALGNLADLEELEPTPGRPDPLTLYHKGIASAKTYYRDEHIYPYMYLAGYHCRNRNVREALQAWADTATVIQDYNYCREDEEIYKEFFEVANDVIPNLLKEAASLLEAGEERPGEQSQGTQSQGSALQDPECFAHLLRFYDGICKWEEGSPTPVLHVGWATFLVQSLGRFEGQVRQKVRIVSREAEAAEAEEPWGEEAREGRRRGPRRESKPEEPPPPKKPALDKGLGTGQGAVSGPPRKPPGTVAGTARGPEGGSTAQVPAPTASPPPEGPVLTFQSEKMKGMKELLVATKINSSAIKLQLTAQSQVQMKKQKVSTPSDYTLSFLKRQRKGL
A number is an active result; . = inactive; ? = inconclusive; / = not tested or not shown; ! = not active in a repeat; [ ] = another dose, or the depositor's remark. The entries come from a sample that favours hits as a whole.

SMILES	RGS12 GoLoco inh	MLL CXXC-DNA inh	Menin-MLL FL inh	Menin MLL FP TR
CCn1c(/C=C/N(C(C)=O)c2ccccc2)[n+](CCCS(=O)(=O)[O-])c2cc(Cl)c(Cl)cc21	.	.	.	.
COc1cc(OC)cc(C(=O)OCC(=O)Nc2ccc(N3CCCCC3)cc2)c1	18µM	.	.	.
OC1(c2ccccc2Cl)NN=C2CCCCCN21 (configuration not stated)	.	.	.	.
COc1cc(-c2ccc(N=Nc3ccc4c(S(=O)(=O)O)cc(S(=O)(=O)O)c(N)c4c3O)c(OC)c2)ccc1N=Nc1ccc2c(S(=O)(=O)O)cc(S(=O)(=O)O)c(N)c2c1O	.	/	.	?
Cc1nnc(Sc2cc(NCCO)c([N+](=O)[O-])c3nonc23)s1	.	.	.	.
C/C(=N\NC(=O)c1ccc(Cl)c(Cl)c1)c1ccc(Br)s1	.	.	.	11.2µM
CC(=O)O[C@H]1C2=CO[C@H](C)[C@H]3[C@H]4C5=C([C@H](O)[C@H]6O[C@@H]6C5=O)[C@H](O[C@H]4C)[C@@]23C(=O)[C@H]2O[C@@H]21	/	/	.[11.7 µM]	.[11.7 µM]
COc1ccc(Br)cc1C1C2C=CCCC2(C)C(=O)N1Cc1ccccc1 (configuration not stated)	/	/	.	.
c1ccc(C[n+]2cccc3c4ccccc4ccc32)cc1	.	.	.	.
CCOC(=O)c1c(C)oc2c1c(C=NCc1ccccn1)c(O)c1ccccc12	.	.	?	3.5µM
O=c1c(-c2cccs2)nc2cncnc2n1-c1ccccc1	.	/	?	.
CCCC(=Nc1ccccc1)C1=C(O)C(C(=O)OC)C(C)(C)CC1=O (configuration not stated)	.	.	.	.
COc1ccc(CNc2nc3ccccc3n2C)c(OC)c1	.	.	.	.
O=C(O)c1ccccc1-c1c2ccc(=O)cc-2oc2cc(O)ccc12	0.398µM	?	?	?
COc1cccc(Cn2c(=O)c(-c3cn(C)c4ccccc34)nc3cnc(N4CCNCC4)nc32)c1	.	/	?	.
O=c1c2ccccc2sn1-c1cc(S(=O)(=O)N2CCOCC2)ccc1N1CCOCC1	3.5µM	.	.	?
C[N+](C)(C)CCN(Cc1ccc(Cl)cc1)c1ccccn1	6.3µM	.	.	?
COc1ccc(OC)c2c1C(=O)c1ccccc1C2=O	7.9µM	?	?	.
C[N+]1(C2CCC3CCC2C3O)CCCC1 (configuration not stated)	16µM	.	.	.
COc1ccc(C(=O)OCCc2ccc(O)cc2)cc1	.	.	.	.
COc1ccc(N2CCN(C(=O)c3cc4cc(Cl)ccc4[nH]3)CC2)cc1	/	.	.	32µM
COc1ccc(C(=O)Nc2ccc(NC(=O)c3cccs3)cc2)cc1Cl	.	.	.	7.1µM
FC(F)(F)c1cc(NC(=S)Nc2ccc3cc4ccccc4cc3c2)cc(C(F)(F)F)c1	.	/	?	?
CCCCCCCc1cc2ccccc2c(=O)o1	.	/	.	.
CCC1=C[C@@H]2CN(C1)Cc1c([nH]c3ccccc13)[C@@](C(=O)OC)(c1cc3c(cc1OC)N(C)[C@@H]1[C@@](O)(C(=O)OC)[C@H](OC(C)=O)[C@]4(CC)C=CCN5CC[C@]31[C@@H]54)C2	/	.	.	.
SMILES	RGS12 GoLoco inh	MLL CXXC-DNA inh	Menin-MLL FL inh	Menin MLL FP TR
COC(=O)CCCCCCCCCC[N+]1(C)CCCCC1	11.2µM	?	.	.
CCOc1ccccc1C(=O)Nc1nnc(COC)s1	50µM	.	.	?
COC(=O)C1C2CC3c4[nH]c5cc(OC)ccc5c4CCN3CC2CC(OC(=O)c2cc(OC)c(OC)c(OC)c2)C1OC (configuration not stated)	.	/	?	.
Cn1c2ccccc2c2cc(/C=N/NC(=O)c3cc(O)cc(O)c3)ccc21	/	?	.	?
O[C@@H](c1cc([C@@]23C[C@H]4CC[C@@H]2C[C@H](C4)C3)nc2c(Cl)cc(Cl)cc12)C1CCCCN1 (some centres not stated)	.[14.2 µM]	/	/	/
CCN(CC)Cc1cc(O)c(CN(CC)CC)cc1O	7.9µM	?	?	.
C[n+]1ccc(C(=O)N/N=C/c2ccco2)cc1	0.89µM	.	.	.
C[N+]1=C2CCCCCN2C(O)(c2ccccc2)C1 (configuration not stated)	14.1µM	.	.	.
CC(=O)Nc1ccc(O)c(-c2nc3ccccc3s2)c1	.	.	.	?
COCCn1c(=O)c(-c2cccc(C#N)c2)nc2cnc(N3CCN(C)CC3)nc21	.	/	.	.
C[C@@H]1OC(Oc2ccccc2-c2cc(=O)c3c(O)cc(O)c([C@@H]4O[C@H](CO)[C@@H](O)[C@H](O)[C@H]4O)c3o2)[C@H](O)[C@H](O)[C@H]1O (some centres not stated)	/	/	.	.
O[C@@H](c1cc(-c2ccccc2)nc2c1ccc1ccccc12)C1CCCCN1 (some centres not stated)	.[14.2 µM]	/	/	/
CCOC(=O)c1ccc2c(c1)n(CC)c(/C=C/N(C)c1ccccc1)[n+]2CC	1.6µM	.	.	.
CC(=O)OC1CC(OC(C)=O)[C@]2(C)C(CC(=O)[C@]3(C)C2CC[C@@]2(C)C(c4ccoc4)OC(=O)C4O[C@@]423)C1(C)C (some centres not stated)	22µM	/	.	.
O=C(Nc1ccccc1-c1nc2ccccc2[nH]1)c1ccc(S(=O)(=O)N2CCCCC2)cc1	.	.	.	10µM
C[C@@H](O)C(N)C(=O)O (some centres not stated)	/	/	.	.
CC(C)=NOC[C@@H](C)[C@H](OCc1ccccc1)C(C)C	/	/	.[11.7 µM]	.[11.7 µM]
COC(=O)c1ccc(CNC(=O)c2ccc(COc3ccccc3)cc2)cc1	.	.	.	28µM
O=C1C(=Cc2cccn2-c2ccccc2)C(=O)c2ccccc21	.	.	?	.
Nc1cccc2c(=O)[nH]ccc12	/	/	.	.
C/C(=N/NC(=O)c1ccc2c(c1)OCO2)c1ccc(Br)s1	.	.	.	.
COc1cc(O)c2c(c1)oc(=O)c1c3cc(O)c(O)cc3oc21	/	/	.	?
CCOC(=O)c1ccc2c(c1)n(CCO)c(C)[n+]2CC	1.6µM	.	.	.[11.7 µM]
CCc1c2c(nc3c(C(C)C)cccc13)-c1cccc(=O)n1C2	.	/	.	.
O=C(O)C1C2C=CC(C2)C1C(=O)Nc1ccc2c(c1)OCCO2 (configuration not stated)	.	.	.	.
SMILES	RGS12 GoLoco inh	MLL CXXC-DNA inh	Menin-MLL FL inh	Menin MLL FP TR
CCC(C)Nc1ccc(NC(C)CC)cc1 (configuration not stated)	32µM	/	/	/
CCCNC(=O)OC[C@H]1O[C@@H](CCO/N=C2/C[C@@H](O)[C@@H](O)[C@@H]3[C@@H]4C(=O)N(CC)C(=O)[C@H]4CC[C@@H]23)C=C[C@@H]1Oc1ccc(OC)cc1	/	/	.[11.7 µM]	.[11.7 µM]
O=C1c2sc3nc4n(c(=O)c3c2CCC1Br)CCCCC4 (configuration not stated)	3.2µM	.	.	?
COc1ccc2[nH]c(O)c(N=O)c2c1	16µM	.	.	.
O=C(CNCC1CCCO1)Nc1ccc(N2CCCCCC2)cc1 (configuration not stated)	.	.	.	14.1µM
CN(C)c1ccc(NC(=O)C2C3C=CC(C3)C2C(=O)O)cc1 (configuration not stated)	/	?	.	20µM
O=C1C(O)=C(O)C(=O)C(O)=C1O	25µM	.	.	?
O=C(O)c1cccc(NC2=C(Cl)C(=O)c3ccccc3C2=O)c1	14µM	?	.	?
CN(C)/C=C1\C=C2C(=O)c3ccccc3N2C1=O	13µM	?	?	/

High-throughput results as filed in PubChem.
